# Measured values reported in the supplement of paper PMC8728848.
# The entries come from a sample that favours the strongest signals as a whole.
# B1: NKR-PIC (Mus musculus) (protein)
# chain: GTGQKPSREKCCVFIQENLNKTTDCSVNLECPQDWLLHRDKCFHVSQVSNTWEEGQADCGRKGATLLLIQDQEELRFLLDSIKEKYNSFWIGLRFTLPDMNWKWINGTTFNSDVLKITGVTENGSCASILGDKVTPESCASDNRWICQKELNHETPSNDSGT
# How the values were obtained:
# Experiment in all cases: glycan array binding signal (z-score within array); higher = stronger binding
# Conditions in all cases: glycan notation: IUPAC condensed, linker removed
# Fuc(a1-2)Gal(b1-3)GalNAc = biological target: Fuc(a1-2)Gal(b1-3)GalNAc
# Summary of the method: (§1)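 Negative Z-scores can be read as non-binding. The Z-score is calculated within each array and then averaged across arrays of one protein sequence at different concentrations or buffers and across linkers. Arrays, 3228 in all, were curated from the Consortium for Functional Glycomics database and kept only where the protein sequence was available.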
# Fuc(a1-2)Gal(b1-3)GlcNAc = biological target: Fuc(a1-2)Gal(b1-3)GlcNAc
# Summary of the method: as §1
# [1] = biological target: Fuc(a1-2)Gal(b1-3)GlcNAc(b1-2)Man(a1-3)[Fuc(a1-2)Gal(b1-3)GlcNAc(b1-2)Man(a1-6)]Man(b1-4)GlcNAc(b1-4)GlcNAc
# Summary of the method: as §1
# [2] = biological target: Fuc(a1-2)Gal(b1-3)GlcNAc(b1-3)GalNAc
# Summary of the method: as §1
# [3] = biological target: Fuc(a1-2)Gal(b1-3)GlcNAc(b1-3)[Neu5Ac(a2-6)Gal(b1-4)GlcNAc(b1-6)]Gal(b1-4)Glc
# Summary of the method: as §1
# [4] = biological target: Fuc(a1-2)Gal(b1-4)GlcNAc(b1-2)Man
# Summary of the method: as §1
# [5] = biological target: Fuc(a1-2)Gal(b1-4)GlcNAc6S
# Summary of the method: as §1
# Fuc(a1-2)Gal6S(b1-4)Glc = biological target: Fuc(a1-2)Gal6S(b1-4)Glc
# Summary of the method: as §1
# [6] = biological target: Fuc(a1-2)[Gal(a1-3)]Gal(b1-4)GlcNAc(b1-2)Man(a1-3)[Fuc(a1-2)[Gal(a1-3)]Gal(b1-4)GlcNAc(b1-2)Man(a1-6)]Man(b1-4)GlcNAc(b1-4)[Fuc(a1-6)]GlcNAc
# Summary of the method: as §1
# [7] = biological target: Fuc(a1-2)[GalNAc(a1-3)]Gal(b1-3)GlcNAc(b1-2)Man(a1-3)[Fuc(a1-2)[GalNAc(a1-3)]Gal(b1-3)GlcNAc(b1-2)Man(a1-6)]Man(b1-4)GlcNAc(b1-4)[Fuc(a1-6)]GlcNAc
# Summary of the method: as §1
# [8] = biological target: Fuc(a1-2)[GalNAc(a1-3)]Gal(b1-3)GlcNAc(b1-6)GalNAc
# Summary of the method: as §1
# [9] = biological target: Gal(a1-3)Gal(b1-4)GlcNAc(b1-3)GalNAc
# Summary of the method: as §1
# [10] = biological target: Gal(b1-3)GlcNAc(b1-6)[Gal(b1-3)]GalNAc
# Summary of the method: as §1
# [11] = biological target: Gal(b1-3)[Fuc(a1-4)]GlcNAc
# Summary of the method: as §1
# [12] = biological target: Gal(b1-4)GlcNAc(b1-2)Man(a1-3)[Gal(b1-4)GlcNAc(b1-2)Man(a1-6)][Gal(b1-4)GlcNAc(b1-4)]Man(b1-4)GlcNAc(b1-4)[Fuc(a1-6)]GlcNAc
# Summary of the method: as §1
# [13] = biological target: Gal(b1-4)GlcNAc(b1-2)Man(a1-6)Man(b1-4)GlcNAc(b1-4)GlcNAc
# Summary of the method: as §1
# Gal3S(b1-3)GalNAc = biological target: Gal3S(b1-3)GalNAc
# Summary of the method: as §1
# [14] = biological target: Gal3S(b1-3)[Fuc(a1-4)]GlcNAc
# Summary of the method: as §1
# Gal6S(b1-4)Glc = biological target: Gal6S(b1-4)Glc
# Summary of the method: as §1
# [15] = biological target: GalNAc(b1-4)GlcNAc(b1-2)Man
# Summary of the method: as §1
# GalNAc(b1-6)GalNAc = biological target: GalNAc(b1-6)GalNAc
# Summary of the method: as §1
# [16] = biological target: GalNAc3S(b1-4)[Fuc(a1-3)]GlcNAc
# Summary of the method: as §1
# GalNAc6S(b1-4)GlcNAc = biological target: GalNAc6S(b1-4)GlcNAc
# Summary of the method: as §1
# [17] = biological target: GlcNAc(a1-3)Gal(b1-4)GlcNAc
# Summary of the method: as §1
# [18] = biological target: GlcNAc(a1-4)Gal(b1-3)GlcNAc
# Summary of the method: as §1
# [19] = biological target: GlcNAc(a1-4)Gal(b1-4)GlcNAc(b1-3)Gal(b1-4)GlcNAc(b1-3)Gal(b1-4)GlcNAc
# Summary of the method: as §1
# [20] = biological target: GlcNAc(b1-2)Man(a1-3)[GlcNAc(b1-2)Man(a1-6)]Man(b1-4)GlcNAc(b1-4)[Fuc(a1-6)]GlcNAc
# Summary of the method: as §1
# [21] = biological target: GlcNAc(b1-2)Man(a1-3)[GlcNAc(b1-4)][GlcNAc(b1-2)Man(a1-6)]Man(b1-4)GlcNAc(b1-4)GlcNAc
# Summary of the method: as §1
# [22] = biological target: GlcNAc(b1-2)Man(a1-3)[GlcNAc(b1-4)][GlcNAc(b1-2)Man(a1-6)]Man(b1-4)GlcNAc(b1-4)[Fuc(a1-6)]GlcNAc
# Summary of the method: as §1
# [23] = biological target: GlcNAc(b1-4)GlcNAc(b1-4)GlcNAc
# Summary of the method: as §1
# [24] = biological target: GlcNAc(b1-4)GlcNAc(b1-4)GlcNAc(b1-4)GlcNAc(b1-4)GlcNAc(b1-4)GlcNAc
# Summary of the method: as §1
# [25] = biological target: Man(a1-2)Man(a1-3)[Man(a1-6)]Man(a1-6)[Man(a1-2)Man(a1-3)]Man(b1-4)GlcNAc(b1-4)GlcNAc
# Summary of the method: as §1
# [26] = biological target: Man(a1-2)Man(a1-6)[Man(a1-3)]Man(a1-6)[Man(a1-2)Man(a1-2)Man(a1-3)]Man
# Summary of the method: as §1
# MurNAc(b1-4)GlcNAc = biological target: MurNAc(b1-4)GlcNAc
# Summary of the method: as §1
# Neu5Ac(a2-6)Gal = biological target: Neu5Ac(a2-6)Gal
# Summary of the method: as §1
# [27] = biological target: Neu5Ac(a2-6)Gal(b1-4)GlcNAc(b1-2)Man(a1-3)[GlcNAc(b1-2)Man(a1-6)]Man(b1-4)GlcNAc(b1-4)GlcNAc
# Summary of the method: as §1
# [28] = biological target: Neu5Ac(a2-6)Gal(b1-4)GlcNAc(b1-3)Gal(b1-4)GlcNAc(b1-3)[Neu5Ac(a2-6)Gal(b1-4)GlcNAc(b1-3)Gal(b1-4)GlcNAc(b1-6)]GalNAc
# Summary of the method: as §1
# [29] = biological target: Neu5Ac(a2-6)GalNAc(b1-4)GlcNAc
# Summary of the method: as §1
# [30] = biological target: Neu5Ac(a2-6)GlcNAc(b1-4)GlcNAc(b1-4)GlcNAc
# Summary of the method: as §1
# [31] = biological target: Neu5Gc(a2-3)Gal(b1-4)GlcNAc
# Summary of the method: as §1
binder,measurement,setting,value
B1,glycan array binding signal (z-score),Fuc(a1-2)Gal(b1-3)GalNAc,-0.288
same,glycan array binding signal (z-score),Fuc(a1-2)Gal(b1-3)GlcNAc,-0.281
same,glycan array binding signal (z-score),[1],-0.138
same,glycan array binding signal (z-score),[2],-0.371
same,glycan array binding signal (z-score),[3],-0.362
same,glycan array binding signal (z-score),[4],-0.316
same,glycan array binding signal (z-score),[5],-0.32
same,glycan array binding signal (z-score),Fuc(a1-2)Gal6S(b1-4)Glc,-0.317
same,glycan array binding signal (z-score),[6],-0.335
same,glycan array binding signal (z-score),[7],-0.375
same,glycan array binding signal (z-score),[8],-0.363
same,glycan array binding signal (z-score),[9],-0.361
same,glycan array binding signal (z-score),[10],-0.308
same,glycan array binding signal (z-score),[11],-0.262
same,glycan array binding signal (z-score),[12],-0.225
same,glycan array binding signal (z-score),[13],-0.334
same,glycan array binding signal (z-score),Gal3S(b1-3)GalNAc,-0.25
same,glycan array binding signal (z-score),[14],-0.318
same,glycan array binding signal (z-score),Gal6S(b1-4)Glc,-0.305
same,glycan array binding signal (z-score),[15],5.67
same,glycan array binding signal (z-score),GalNAc(b1-6)GalNAc,0.458
same,glycan array binding signal (z-score),[16],-0.38
same,glycan array binding signal (z-score),GalNAc6S(b1-4)GlcNAc,4.94
same,glycan array binding signal (z-score),[17],3.83
same,glycan array binding signal (z-score),[18],1.3
same,glycan array binding signal (z-score),[19],4.1
same,glycan array binding signal (z-score),[20],-0.287
same,glycan array binding signal (z-score),[21],3.99
same,glycan array binding signal (z-score),[22],3.73
same,glycan array binding signal (z-score),[23],4.83
same,glycan array binding signal (z-score),[24],4.62
same,glycan array binding signal (z-score),[25],-0.325
same,glycan array binding signal (z-score),[26],-0.367
same,glycan array binding signal (z-score),MurNAc(b1-4)GlcNAc,4.79
same,glycan array binding signal (z-score),Neu5Ac(a2-6)Gal,-0.258
same,glycan array binding signal (z-score),[27],-0.338
same,glycan array binding signal (z-score),[28],-0.332
same,glycan array binding signal (z-score),[29],4.03
same,glycan array binding signal (z-score),[30],5.02
same,glycan array binding signal (z-score),[31],-0.264
